# The source made the active and inactive calls. How the source made its calls: active means hit-call score of the fitted dose curve at least 0.9, where 1 is the maximum; inactive means score below 0.9.
# Read-out: Paternally Expressed 10 (PEG10), PEG10 (gene 23089)
# Assay: LTEA_HepaRG_PEG10: Life Technologies and Expression Analysis (LTEA) Assay for Paternally Expressed 10 (PEG10) using HepaRG (AID 2283520)
# Settings: mRNA level, 48 h; actives raise or lower the signal
# In short: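 Differentiated HepaRG cells, plated 48 h then switched to serum-free induction medium, were exposed in duplicate for 48 h to eight half-log concentrations topping at 100 uM in 0.5% DMSO. PEG10 mRNA was quantified by TaqMan qRT-PCR, normalised to ACTB, GAPDH and POLR2A.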
# Nuclear factor NF-kappa-B p105 subunit (Homo sapiens), sequence (P19838 whole entry, looked up): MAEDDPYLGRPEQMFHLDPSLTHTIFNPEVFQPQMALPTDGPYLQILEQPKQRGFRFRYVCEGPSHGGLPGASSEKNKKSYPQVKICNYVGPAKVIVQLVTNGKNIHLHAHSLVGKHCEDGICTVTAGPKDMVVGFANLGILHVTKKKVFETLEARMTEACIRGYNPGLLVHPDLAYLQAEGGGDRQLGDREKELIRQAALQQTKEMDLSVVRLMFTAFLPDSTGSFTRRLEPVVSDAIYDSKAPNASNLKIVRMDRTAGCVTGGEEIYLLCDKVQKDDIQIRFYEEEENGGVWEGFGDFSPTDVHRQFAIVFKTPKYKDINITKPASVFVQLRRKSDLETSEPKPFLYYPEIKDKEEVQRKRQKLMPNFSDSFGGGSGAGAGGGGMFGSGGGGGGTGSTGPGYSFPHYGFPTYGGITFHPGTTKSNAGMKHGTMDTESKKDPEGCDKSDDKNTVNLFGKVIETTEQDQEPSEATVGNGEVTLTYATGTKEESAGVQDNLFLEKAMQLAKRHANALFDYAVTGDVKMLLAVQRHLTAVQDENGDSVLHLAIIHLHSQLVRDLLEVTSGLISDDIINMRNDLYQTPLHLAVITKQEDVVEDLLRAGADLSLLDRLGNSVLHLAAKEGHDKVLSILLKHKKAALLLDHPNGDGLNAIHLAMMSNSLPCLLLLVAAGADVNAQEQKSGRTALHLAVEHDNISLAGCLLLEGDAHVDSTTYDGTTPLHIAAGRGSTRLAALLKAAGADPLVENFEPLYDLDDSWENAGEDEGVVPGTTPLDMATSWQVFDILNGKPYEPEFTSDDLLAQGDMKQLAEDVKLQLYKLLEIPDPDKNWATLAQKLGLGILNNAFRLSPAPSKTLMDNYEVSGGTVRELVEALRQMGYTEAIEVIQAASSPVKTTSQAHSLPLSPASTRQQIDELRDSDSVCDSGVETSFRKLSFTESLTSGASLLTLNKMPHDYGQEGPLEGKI
SMILES,outcome,AC50
CC[C@H](C)C(=O)O[C@H]1C[C@@H](C)C=C2C=C[C@H](C)[C@H](CC[C@@H]3C[C@@H](O)CC(=O)O3)[C@H]21,inactive,
C=CC(=C)CCC=C(C)C,inactive,
C1=CCCC=CCCC=CCC1,inactive,
CC(C)=CCCC(C)=CC=O,inactive,
Cn1cnc([N+](=O)[O-])c1Sc1ncnc2nc[nH]c12,,1.66 µM (active)
CC(C)CC(C)(O)C#CC(C)(O)CC(C)C (configuration not stated),inactive,

# Read-out: Nuclear factor NF-kappa-B p105 subunit (Homo sapiens) (UniProt P19838)
# Assay: LTEA_HepaRG_NFKB1: Life Technologies and Expression Analysis (LTEA) Assay for Nuclear Factor Kappa B Subunit 1 (NFKB1) using HepaRG (AID 2283521);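 further: differentiated human HepaRG liver cells in serum-free induction medium; TaqMan qRT-PCR transcript normalised to ACTB GAPDH and POLR2A housekeeping genes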
# Settings: mRNA level, 48 h; actives raise or lower the signal
# In short: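 HepaRG, 48 h exposure; 8-pt half-log series from 100 uM in 0.5% DMSO; duplicates. Readout: NFKB1 mRNA by qRT-PCR (Fluidigm arrays), housekeeping-normalized. Gain/loss fit vs DMSO baseline.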
row,SMILES,outcome
1,O=C(O)CCN(C1(C(=O)NO)CCCC1)S(=O)(=O)c1ccc(Oc2ccc(F)cc2)cc1,inactive
2,COC(=O)c1ccccc1O,inactive
3,Clc1nc(Cl)c(Cl)c(Cl)c1Cl,inactive
4,CCOCCOCCOCCO,inactive
5,COC(=O)c1c(Cl)c(Cl)c(C(=O)OC)c(Cl)c1Cl,inactive
6,CC[C@H]1CC[C@H](NCc2cc3c(cc2OC)[C@H]2C[C@H]2C(=O)N3C)[C@H](c2ccccc2)N1,inactive
7,CC(O)CN(CCN(CC(C)O)CC(C)O)CC(C)O (configuration not stated),inactive
8,O=C1CCCCCN1,inactive
9,CCOCCO,inactive
10,COCCOCCOCCOC,inactive
11,CC[C@H](C)C(=O)O[C@H]1C[C@@H](C)C=C2C=C[C@H](C)[C@H](CC[C@@H]3C[C@@H](O)CC(=O)O3)[C@H]21,inactive
12,CC(C)CC(C)(O)C#CC(C)(O)CC(C)C (configuration not stated),inactive

# Read-out: Protein phosphatase 2A (PPP2R4), PTPA (gene 5524)
# Assay: LTEA_HepaRG_PPP2R4: Life Technologies and Expression Analysis (LTEA) Assay for Protein phosphatase 2A (PPP2R4) using HepaRG (AID 2283522)
# Settings: mRNA level, 48 h; actives raise or lower the signal
# In short: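 Differentiated HepaRG cells in serum-free induction medium were exposed in duplicate for 48 h to eight concentrations, top 100 uM with half-log dilutions, in 0.5% DMSO. PPP2R4 mRNA was quantified by TaqMan qRT-PCR, normalized to ACTB, GAPDH and POLR2A.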
SMILES,outcome,AC50
CC1=CC(=O)CC(C)(C)C1,inactive,
CC(C)CCO,inactive,
O=C(O)CCN(C1(C(=O)NO)CCCC1)S(=O)(=O)c1ccc(Oc2ccc(F)cc2)cc1,inactive,
COC(=O)c1ccccc1O,inactive,
CC(=O)OCCC(C)C,inactive,
Clc1nc(Cl)c(Cl)c(Cl)c1Cl,inactive,
Cc1ccc(S(=O)(=O)O)cc1C,inactive,
CCOCCOCCOCCO,inactive,
COC(=O)c1c(Cl)c(Cl)c(C(=O)OC)c(Cl)c1Cl,inactive,
CC1(C)C(=O)N(Br)C(=O)N1Br,inactive,
COC(=O)CC(=O)OC,inactive,
CC[C@H]1CC[C@H](NCc2cc3c(cc2OC)[C@H]2C[C@H]2C(=O)N3C)[C@H](c2ccccc2)N1,inactive,
CC(O)CN(CCN(CC(C)O)CC(C)O)CC(C)O (configuration not stated),,12.5 µM (active)
O=C1CCC(N2C(=O)c3ccccc3C2=O)C(=O)N1 (configuration not stated),inactive,
O=P(OC(CCl)CCl)(OC(CCl)CCl)OC(CCl)CCl,,85.3 µM (active)
COc1cccc(-c2ccc(/C=C\CN3CCCCCC3)cc2Cl)c1,inactive,
O=C1CCCCCN1,inactive,
CCOCCO,inactive,
CCN(C(=O)c1cc(C)cc(OC[C@H](C)Nc2ccncc2)c1)C(C)C,inactive,
CCCCC(CC)COC(=O)c1ccc(C(=O)OCC(CC)CCCC)cc1 (configuration not stated),inactive,
CNS(=O)(=O)c1cc(C(=O)N2CCC(CCN3C4CCC3CC(n3c(C)nc5ccccc53)C4)(c3cccc(F)c3)CC2)c(Cl)cc1F (configuration not stated),inactive,
CCCCCCc1ccc(O)cc1O,inactive,
COCCOCCOCCOC,inactive,
CC[C@H](C)C(=O)O[C@H]1C[C@@H](C)C=C2C=C[C@H](C)[C@H](CC[C@@H]3C[C@@H](O)CC(=O)O3)[C@H]21,inactive,
C=CC(=C)CCC=C(C)C,inactive,
C1=CCCC=CCCC=CCC1,inactive,
CC(C)=CCCC(C)=CC=O,inactive,
Cn1cnc([N+](=O)[O-])c1Sc1ncnc2nc[nH]c12,inactive,
CC(C)CC(C)(O)C#CC(C)(O)CC(C)C (configuration not stated),inactive,
